Screens: PubChem BioAssay, several laboratories
Rows were chosen to be rich in hits. Some 12% of all compounds tested hit in one or more screens of this group.
Insulin prom up – insulin promoter activators in MIN6 cells, imaging, high-content screening, mouse beta cells. MIN6 insulin promoter-GFP reporter; active compounds read high. z-score at 5 µM. 190,000 compounds, 0.3% hits. AID 1625, 2009;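 active = z-score above 3 at 5 µM with at least 500 cells counted in the well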
ROMK primary – ROMK potassium channel modulators, primary screen, cell-based, thallium flux, MLSMR library. B-score at 10 µM. Tet-inducible ROMK, thallium flux fluorescence; actives lie on both sides. ATP-sensitive inward rectifier potassium channel 1 (Homo sapiens), P48048. 130,000 compounds, 2% hits;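 active = signal ratio slope over the read window, or its plate-corrected B-score, at least 3 SD from the plate mean, either direction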;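 note: B-score of the F/F0 ratio slope over 7 to 12 s after thallium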
Target sequence (P48048 whole entry, looked up): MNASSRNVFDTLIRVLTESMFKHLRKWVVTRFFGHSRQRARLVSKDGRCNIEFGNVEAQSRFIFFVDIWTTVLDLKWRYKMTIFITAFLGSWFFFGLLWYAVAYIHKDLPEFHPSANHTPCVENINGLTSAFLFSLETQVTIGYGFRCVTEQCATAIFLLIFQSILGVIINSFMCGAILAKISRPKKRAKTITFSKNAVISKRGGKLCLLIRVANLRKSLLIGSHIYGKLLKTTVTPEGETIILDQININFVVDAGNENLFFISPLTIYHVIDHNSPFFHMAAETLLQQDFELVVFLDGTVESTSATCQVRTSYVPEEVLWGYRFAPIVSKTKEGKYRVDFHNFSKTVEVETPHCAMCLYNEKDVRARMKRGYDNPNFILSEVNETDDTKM
L major viab – Leishmania major promastigote growth inhibition, primary screen | Leishmania major promastigotes, resazurin fluorescence viability | inhibition, % at 10 µM | 200,000 compounds, 9% hits; in the data active = inhibition above about 50%;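 note: promastigotes grown with compound for 44 hours at 28 °C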
WT yeast gro inh – growth inhibition of WT strain, primary screen, mitochondrial fusion inhibitor project, WT and mutant strains, chemical genetic; mitochondrial fusion phenotypic screen; inhibition, % at 10 µM; 190,000 compounds, 2.1% hits; in the data active = inhibition above about 58%; tested in S. cerevisiae
INS promoter inh – inhibitors of insulin promoter-driven GFP, primary screen, imaging, TRM-6 cells (human fetal islet line), eGFP reporter, cell count; reporter expression induced with tamoxifen; inhibition, % at 2 µM; 130,000 compounds, 0.9% hits;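 active = inhibition above the mean plus 3 SD, with well images judged a real hit on visual review, cut at about 60% in these data, passing the limit was not always enough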
KCC2 mod – KCC2 cotransporter modulators, thallium flux, primary screen, cell-based, HEK293 KCC2, FluoZin-2 fluorescence, MLSMR; Solute carrier family 12 member 5 (Homo sapiens), Q9H2X9; KCC2 cells, thallium flux FluoZin-2 fluorescence; B-score of Tl+ flux slope (higher = more flux/activation; lower = inhibition) at 10 µM; 190,000 compounds, 2.2% hits; AID 1456, 2008;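 active = thallium flux slope and its plate-corrected score both differing from the plate sample mean at a set confidence after two filtering rounds, in either direction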;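 note: slope of fluorescence scaled to starting intensity during 10 to 20 s after thallium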
* marks the source's active call; other numbers are inactive results; . = no result given.

SMILES	Insulin prom up	ROMK primary	L major viab	WT yeast gro inh	INS promoter inh	KCC2 mod
Cc1nc2ccccc2n1CC(O)COc1ccc(Br)cc1 (stereo not drawn)	-0.33	.	7	23	.	0.18
O=C1CCC(/C=C/c2ccccc2)=NN1Cc1ccccc1Cl	-0.13	0.47	-6	60*	.	.
CCOC(=O)c1c(CN2CCN(C)CC2)n(-c2ccccc2)c2cc(Br)c(O)cc12	0	-2.6	.	.	.	-0.24
CCCOc1ccccc1C1CC(=O)Nc2cc3c(cc21)OCCO3 (stereo not drawn)	.	.	98*	19	-72	-0.69
O=C(Nc1ncccc1O)c1cccc(S(=O)(=O)N2CCc3ccccc32)c1	0.08	.	-8	69*	39	0.88
O=C1CN(C(=O)c2ccc(Br)o2)C(c2ccc(F)cc2)c2cc(F)ccc2N1 (stereo not drawn)	-0.98	-2.1	95*	-7	19	-0.18
CCN(c1ccccc1)S(=O)(=O)c1ccc(C(=O)Nc2nnc(-c3ccco3)o2)cc1	.	0.62	99*	13	0	3.6
Cc1cc(C)cc(Nc2nc3c([nH]2)c(=O)n(C)c(=O)n3C)c1	0.72	0.44	31	-1	58	-0.38
Cc1ccc(NCc2ccccc2O)cc1	0.92	1.3	1	-6	-75	.
CC1(C)CC(=O)c2c(Cc3ccccc3)n[nH]c2C1	-0.95	.	0	9	-23	-0.48
COC(=O)c1ccc(NC(=O)C2CCCN2S(=O)(=O)c2ccc(OC)cc2)cc1 (stereo not drawn)	0.26	.	58*	-1	-14	-0.015
CC(C)(C)n1nnnc1C(c1cccs1)N(Cc1ccccc1)Cc1cccnc1 (stereo not drawn)	-0.37	.	99*	25	-20	-0.44
COc1cccc(CC2(CO)CCCN(Cc3ccc(CO)o3)C2)c1 (stereo not drawn)	0.93	-0.079	3	2	.	-0.57
Cc1cc([N+](=O)[O-])ccc1NC(=S)NC(=O)C(c1ccccc1)c1ccccc1	-1.3	0.02	15	69	-44	.
O=C(CSc1nc(Cc2ccccc2)nc2ccccc12)Nc1nc2c(s1)CCCC2	-3.5	.	-6	42	.	-1.2
O=C(CC(NC(=O)c1ccccc1)c1ccccc1)Nc1cccc2ccccc12 (stereo not drawn)	0.16	-0.071	36	0	-17	0
Cc1noc(C)c1S(=O)(=O)N1CCC(C(=O)NC2CCN(Cc3ccccc3)CC2)CC1	-0.08	-1.1	89*	-2	-15	0.78
CCOC(=O)NC(NC(=S)Nc1ccc(OC)cc1)C(Cl)(Cl)Cl (stereo not drawn)	-0.17	-0.94	1	-2	-42	0.7
Cc1ccc(CN2CCN(Cc3cc(=O)c4ccccc4[nH]3)CC2CCO)o1 (stereo not drawn)	-0.2	-0.21	-2	-9	.	0.0028
NS(=O)(=O)c1ccc(N/N=C2/CCCc3ccccc32)c([N+](=O)[O-])c1	.	-0.093	9	9	.	1.2
CCC(Sc1nc2c(c(=O)n1CC)SC(C)C2)C(=O)OC (stereo not drawn)	2	.	2	15	.	.
O=C(O)CCCCNCc1ccccc1	.	0.93	-6	-4	27	.
Cc1cccc(NS(=O)(=O)c2ccc3c(c2)OCCO3)c1	0.18	-1.7	74*	-9	7	.
O=[N+]([O-])c1cc(/C=N/Nc2nc3ccccc3[nH]2)c(O)cc1O	-0.21	.	99*	16	.	-0.78
O=S(=O)(c1ccc(Cl)cc1)N1CCN(C2CCCCCC2)CC1	0.34	.	90*	17	-50	-0.24
SMILES	Insulin prom up	ROMK primary	L major viab	WT yeast gro inh	INS promoter inh	KCC2 mod
CCOC(=O)c1ccc(NC(=S)N(CCCN2CCCCCC2)Cc2ccco2)cc1	-0.25	-1.8	100*	9	23	-0.32
O=C(Oc1ccccc1)c1cccc(N2C(=O)CCC2=O)c1	.	1.4	-6	-4	-6	-0.066
Cc1ccc(C(=O)N2CCOCC2)cc1[N+](=O)[O-]	0.36	1.2	30	-5	31	0.25
CCn1cc(C2=NOC(C(=O)Nc3ccc4c(c3)OCO4)C2)c(C)n1 (stereo not drawn)	-2.4	.	57*	25	.	0.35
Cc1cc(C)nc(NC2=NCC(=O)N2CCc2c[nH]c3ccccc23)n1	1.1	.	-8	-6	-86	.
CCN1CCN(c2nc(N)c([N+](=O)[O-])c(Nc3ccc(C)cc3)n2)CC1	-0.1	-0.78	32	8	-68	-0.71
O=C(Nc1ncc(Cc2cccc(Cl)c2)s1)c1cccs1	-0.67	.	84*	81*	23	-0.65
O=[N+]([O-])c1ccc(Cl)c(CN2CCC(O)CC2)c1	0.52	-0.44	62*	-6	32	0.002
CC(=O)c1ccc(N2CCN(C(=O)Nc3ccc(C(C)C)cc3)CC2)cc1	-0.42	.	65*	14	50	-0.99
C=C(C(=O)c1ccccc1)C(c1ccccc1)C(C)C(=O)c1ccccc1 (stereo not drawn)	0.97	.	89*	26	.	-1.2
CCN(Cc1ccccc1)S(=O)(=O)c1cc(C(=O)NC2CCCCCC2)ccc1OC	0.04	-0.028	95*	2	15	-0.54
O=C(Nc1ccc(Cl)c(Cl)c1)N1CCSCC1	.	-0.76	74*	-9	-456	-0.47
CSc1nc2ccc(S(=O)(=O)N3CCCCC3)cc2s1	0.49	0.00014	-2	-10	21	.
Cc1ccc(-c2cccc(C3CC=CC4C3C(=O)N(Cc3ccccc3)C4c3cc(C)ccc3F)c2)cc1 (stereo not drawn)	.	.	.	.	.	-0.28
COC(=O)c1ccc(N)nc1	0.04	-0.13	-5	-6	.	-0.15
CN1CCN(c2nc(-c3ccc(Cl)s3)cs2)CC1	-0.31	.	85*	12	-29	0.89
CCN(CC)c1ccc2cc(C(=O)Nc3ccc(-n4cnnn4)c(OC)c3)c(=O)oc2c1	1.2	.	.	.	.	.
CC(=O)Nc1cc2c(cc1C(=O)C(C)C)OCCO2	-0.02	.	-1	-4	62	1.5
CN(C)CCNC=C(C(=O)Nc1ccc(Cl)cc1Cl)C(=O)Nc1ccc(Cl)cc1Cl	0.33	.	13	98*	30	.
Clc1ccc(SCCOCCN2CCCCC2)cc1	0.11	-0.5	98*	12	23	1
Cc1ccc(S(=O)(=O)Nc2ccccc2CNc2ccc(Br)cn2)cc1	-0.17	0.72	9	65*	3	0.22
COc1cc2cc(CN(CCc3ccccc3C)C(=S)NCCCN3CCOCC3)c(=O)[nH]c2cc1OC	0.5	0.032	8	2	.	0.65
COc1ccc(-c2cc(=O)n(CCC#N)[nH]2)cc1	0.27	.	96*	-17	-10	0.11
CCCC(=O)NNc1c2ccccc2nc2ccccc12	-0.21	.	29	52	.	0.6
Cc1cccc(N2C(=N)SCC2=O)c1C	0.44	-0.6	54*	-4	24	-0.0057
Cc1ccc(S(=O)(=O)N2CCN(C(=O)N3CCOCC3)C2c2ccc(N(C)C)cc2)cc1 (stereo not drawn)	-0.18	1.4	-3	-8	-91	-0.18
